{"source": "PubChem BioAssay", "note": "Unmarked numbers belong to inactive results. How the calls were made is not given here.", "data": [{"molecular_target": "Pantothenate synthetase (Mycobacterium tuberculosis (strain ATCC 25618 / H37Rv)) (UniProt P9WIL5)", "sequence (P9WIL5 whole entry, looked up)": "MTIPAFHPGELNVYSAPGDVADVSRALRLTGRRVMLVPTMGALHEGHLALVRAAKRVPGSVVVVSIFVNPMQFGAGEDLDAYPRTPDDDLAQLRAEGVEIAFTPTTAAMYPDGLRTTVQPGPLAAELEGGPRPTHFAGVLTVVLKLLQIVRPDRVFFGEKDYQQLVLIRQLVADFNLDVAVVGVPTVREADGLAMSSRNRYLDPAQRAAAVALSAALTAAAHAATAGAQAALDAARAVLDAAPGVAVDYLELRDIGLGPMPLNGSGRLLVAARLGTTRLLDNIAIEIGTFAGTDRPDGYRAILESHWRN", "test": "Coupled enzyme confirmation of inhibitors against recombinant Mtb PanC (AID 375);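 further: 0% = full reaction with vehicle and 100% = no enzyme background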", "conditions": "coupled enzyme assay; at 10 µM, stronger effect = higher value", "units": {"inhibition": "%"}, "values": [{"smiles": "O=C(CSc1ccc(Cl)cc1)OCc1nnc(-c2ccccc2)o1", "inhibition": 1}, {"smiles": "CCN1CCN(S(=O)(=O)c2ccc(S(=O)(=O)N(CC)Cc3ccccc3)cc2)CC1", "inhibition": 7}, {"smiles": "CC1=C(C(=O)Nc2ccccc2)C(c2cccs2)C(C#N)=C(SCC#N)N1", "note": "(configuration not stated)", "inhibition": 5}, {"smiles": "COCCNC(=O)C(c1ccncc1)N(C(=O)Cn1nnc2ccccc21)c1ccc(OC)cc1", "note": "(configuration not stated)", "inhibition": 0}, {"smiles": "O=C(NC1CCCC1)C1CCCN(S(=O)(=O)c2cccc3cccnc23)C1", "note": "(configuration not stated)", "inhibition": 2}, {"smiles": "CCCC(CCC)C(=O)OC1C[C@H]2CC[C@@H](C1)[N+]2(C)C", "note": "(some centres not stated)", "inhibition": 0}, {"smiles": "Cc1csc(NC(=O)c2cc3c(s2)-c2ccccc2OC3)n1", "inhibition": 0}, {"smiles": "Cc1csc(NC(=O)C2CCCO2)n1", "note": "(configuration not stated)", "inhibition": 0}, {"smiles": "COC(=O)CSc1nc(C)c(C(C)=O)cc1C#N", "inhibition": 10}, {"smiles": "CCC1CCCN1Cn1cnc2c([nH]c3ccc(OC)cc32)c1=O", "note": "(configuration not stated)", "inhibition": 1}, {"smiles": "Cc1ccc(O)c(C(=O)c2cc(C#N)c(=O)n(CC3CCCO3)c2)c1", "note": "(configuration not stated)", "inhibition": 8}, {"smiles": "c1ccc2c(Cn3ccnc3)c[nH]c2c1", "inhibition": 0}, {"smiles": "O=c1oc2c3c4c(cc2s1)CCCN4CCC3", "inhibition": 0}, {"smiles": "COc1ccc(Cl)c(NC(=O)NCCN2CCN(c3ccccc3)CC2)c1", "inhibition": 0}, {"smiles": "CCn1c(SCc2nc3ccccc3c(=O)[nH]2)nnc1-c1cccnc1", "inhibition": 4}, {"smiles": "O=C(c1ccccc1-c1ccccc1)N1CCN(c2ccccn2)CC1", "inhibition": 0}, {"smiles": "O=C(Nc1cc(C(F)(F)F)ccc1N1CCCC1)c1ccc2c(c1)OCO2", "inhibition": 2}]}]}
